G9a block = G9a (human) methyltransferase inhibition | Q96KQ7 | actives 8.8% (n = 350,000) | Potency, µM (highest dose often 102 µM), for the others: top-dose activity, negative = inhibition, actives largely listed as inhibitors | AID 504332 | G9a H3K9 monomethylation, AlphaScreen, 2 h; also: % is scaled to controls: 0 for no effect and ±100 for the full control effect; nearly all actives have a fitted effect of over 75% in size
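Using a bead-based AlphaScreen, monomethylated H3K9 product from 2 h room-temperature reactions (G9a 20 nM, peptide 500 nM, SAM 20 uM) was detected with 0.5 ug/mL rabbit anti-H3K9me1 antibody.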
BAZ2B block = BAZ2B (human) inhibition. actives 4.4% (n = 360,000). Q9UIF8. Potency, µM (doses to about 114 µM), for inactives: at the highest dose activity change, negative = inhibition, hits mostly inhibitors. AlphaScreen BAZ2B-H3K14Ac peptide displacement; also: % is scaled to controls: 0 for no effect and ±100 for the full control effect; nearly all actives have a fitted effect of over 60% in size
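Multi-concentration screen (max 110 uM) measuring displacement of acetylated histone H3 peptide from BAZ2B by AlphaScreen, using 50 nM protein, 50 nM peptide and 10 ug/mL streptavidin donor plus Ni-chelate acceptor beads.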
Sfp inh = inhibitors of Bacillus subtilis Sfp phosphopantetheinyl transferase; Q9F4F7; Biochemical Sfp PPTase activity, qHTS; Potency, µM, without a hit: largest response in the series, negative = inhibition, hits mostly inhibitors; actives 3.5% (n = 310,000); AID 1490;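 also: the enzyme is Sfp with the accession as filed and its product quenches rhodamine fluorescence; 0% = enzyme reaction without inhibitor and -100% = no enzyme wells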
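With Hepes-Na pH 7.6 buffer containing 10 mM MgCl2, Sfp (15 nM) modified BHQ-2-YbbR (12.5 uM) using rhodamine-CoA (5 uM). Two reads 30 minutes apart at 525/598 nm yielded each well's rate.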
JMJD2A Tudor inh = inhibitors of human JMJD2A Tudor domain. actives 4.4% (n = 390,000). AlphaScreen JMJD2A-Tudor / H3K4me3 peptide binding. Potency, µM (highest dose often 114 µM), for inactives: at the top dose activity change, negative = inhibition, usual class: inhibitors. O75164; also: % is scaled to controls: 0 for no effect and ±100 for the full control effect; nearly all actives have a fitted effect of over 50% in size
Target sequence (O75164 whole entry, looked up, the tested form may be a part): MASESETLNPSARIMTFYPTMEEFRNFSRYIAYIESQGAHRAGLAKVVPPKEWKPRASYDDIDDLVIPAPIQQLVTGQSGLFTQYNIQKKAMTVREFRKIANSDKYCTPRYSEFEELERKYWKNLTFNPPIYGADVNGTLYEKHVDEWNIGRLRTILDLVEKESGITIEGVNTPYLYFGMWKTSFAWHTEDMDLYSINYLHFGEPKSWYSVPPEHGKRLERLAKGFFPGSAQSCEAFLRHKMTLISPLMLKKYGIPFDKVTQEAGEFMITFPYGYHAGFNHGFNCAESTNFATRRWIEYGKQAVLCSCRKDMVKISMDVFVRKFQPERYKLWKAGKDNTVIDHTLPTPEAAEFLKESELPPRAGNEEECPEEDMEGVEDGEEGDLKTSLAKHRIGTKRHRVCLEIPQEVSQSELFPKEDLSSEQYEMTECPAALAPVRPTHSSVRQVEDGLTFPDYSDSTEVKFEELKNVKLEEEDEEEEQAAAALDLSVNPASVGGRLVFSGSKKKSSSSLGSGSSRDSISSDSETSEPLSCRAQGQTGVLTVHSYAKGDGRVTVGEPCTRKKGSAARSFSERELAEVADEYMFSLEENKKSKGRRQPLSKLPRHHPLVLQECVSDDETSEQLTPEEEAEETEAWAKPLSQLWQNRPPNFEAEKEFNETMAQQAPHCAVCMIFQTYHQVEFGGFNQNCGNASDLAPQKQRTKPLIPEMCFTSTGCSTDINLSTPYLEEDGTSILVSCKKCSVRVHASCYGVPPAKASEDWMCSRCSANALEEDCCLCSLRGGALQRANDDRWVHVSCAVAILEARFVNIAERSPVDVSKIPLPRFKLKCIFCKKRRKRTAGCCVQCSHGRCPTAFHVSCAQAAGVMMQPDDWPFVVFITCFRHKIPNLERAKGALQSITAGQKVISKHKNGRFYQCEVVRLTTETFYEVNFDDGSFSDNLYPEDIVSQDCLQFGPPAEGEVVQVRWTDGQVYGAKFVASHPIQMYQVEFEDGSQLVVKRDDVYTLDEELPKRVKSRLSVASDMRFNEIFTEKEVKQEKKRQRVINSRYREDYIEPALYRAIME
HP1b binding inh = HP1-beta chromodomain-methylated histone interaction inhibition. AlphaScreen HP1-beta / biotin-H3K9me3 peptide binding. Potency, µM (titrated, usually from 114 µM), for the others: at the highest dose activity change, negative = inhibition, most hits filed as inhibitors. actives 0.56% (n = 390,000); also: nearly all actives have a fitted effect of over 70% in size
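AlphaScreen: HP1-beta (50 nM) preformed 30 min with biotin-H3(1-18)K9me3 peptide (50 nM) in PBS pH 7.4, 0.01% Tween-20. Compound added for 30 min at RT, then streptavidin donor/nickel chelate acceptor beads (10 ug/mL) for 30 min.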
Starred values were filed as active, the others as inactive; ? = inconclusive; / = no result shown; ! = a repeat was not active; [ ] = another dose, or the depositor's remark. Compounds with a hit are over-represented: about 12% of the library has one in this group of screens. Calls follow the shape of the dose curve; as a rule, active = well fitted curve in the direction sought with a large enough effect; inconclusive = small, poorly fitted or top-dose-only effect, or another doubt; inactive = no such curve, though single readings can be large; an effect the other way counts as inactive or inconclusive. Potency is read from the fitted curve at half-maximal effect.

SMILES | G9a block | BAZ2B block | Sfp inh | JMJD2A Tudor inh | HP1b binding inh
Cc1cnc(C(=O)Nc2nnc(C(C)C)s2)cn1 | 1µM* | 50.1µM* | ? | 0.282µM* | 28.0%
CCN1CCN(CCNC(=O)c2ccc(CS(=O)c3ccc(Br)cc3)o2)CC1 (configuration not stated) | 11.7% | -9.3% | 19.5% | 1.4% | 62.8%
CCN(CC)CCOC(=O)C(c1ccccc1)C1CCCCC1 (configuration not stated) | -7.5%[2.33 µM] | / | 17.2% | -34.5% | 8.0%
CC1CC1C(=O)Nc1cc(S(=O)(=O)N2CCOCC2)ccc1N1CCCC1 (configuration not stated) | ? | -27.2% | 21.7% | -4.5% | 0.6%
CCOC(=O)C1CCN(C2=NC(=O)/C(=C/c3ccc(OC)c(OC)c3)S2)CC1 | 39.8µM* | -21.8% | -8.3% | -20.7% | -0.5%
CCN(CC)CCNC(=O)c1cn(-c2ccccc2)nc1-c1cccs1 | -0.3% | ? | 3.6% | -3.1%[57.1 µM] | 39.5%
C=CCn1c(COc2ccc(Cl)cc2)nnc1SCc1ccc(C#N)cc1 | 28.2µM* | 3.4% | 2.1% | ? | 59.1%
Cc1cc(Cl)ccc1OCC(=O)Nc1nc(-c2cccnc2)cs1 | 60.2%[59 µM] | 2.6% | 13.6% | 9.2% | 35.5%
COc1ccc(NC(=O)c2c(NCc3ccc(C)o3)sc3c2CCCCC3)c(OC)c1 | 13.1%[59 µM] | 17.7% | / | 50.1µM* | -17.3%
CCC(C)NCCCOc1ccc(Cl)cc1C(C)(C)C (configuration not stated) | 12.6µM* | 50.1µM* | -46.2% | 3.16µM* | ?
COc1ccc2nc(NC(=O)CSc3nc(C)cc(C)n3)sc2c1 | ? | -0.2% | -5.1% | -27.1% | 30.4%
COc1ccc(CCNc2nc3c(-c4cccc(C)c4)nnn3c3ccccc23)cc1OC | 1.0%[59 µM] | -2.4% | / | -1.7% | 22.4%
O=C(c1ccc(C(=O)N2CCOCC2)nc1)N1CCOCC1 | ? | 2.2% | 20.6% | 39.8µM* | 4.8%
O=C1ON=C(c2ccc([N+](=O)[O-])cc2)/C1=C/c1ccccc1O | 79.4µM* | -23.9% | 39.8µM* | -12.7% | 31.7%
Nc1ccccc1Nc1cc(-c2cccc(Cl)c2)nn1-c1ccccc1 | 28.2µM* | 22.4µM* | 15.1% | 22.4µM* | ?
COc1c(C(=O)Nc2nnc(C3CC3)s2)csc1Cl | 38.8% | 1.5% | 7.5% | -2.8% | 22.9%
NC(=O)c1ccc(NC(=S)NCc2ccco2)cc1 | 50.1µM* | 0.7% | -3.2% | -18.1% | 14.2%
CCCOc1ccc(C(=O)CCC(=O)Nc2ccc(N3CCN(C)CC3)cc2)cc1 | ? | 50.1µM* | / | 56.2µM* | -20.5%
O=C(COC(=O)CCc1nc2ccccc2n1-c1ccccc1)Nc1ccc(N2CCCCC2)cc1 | 10µM* | ? | -0.1% | -20.3% | -6.2%
CN=C1S/C(=C\c2ccc(Cl)cc2)C(=O)N1C | 2.1%[59 µM] | -8.1% | 2.1% | 3.5% | 39.6%
CCc1sc2nc(SCC(=O)Nc3cc(C)on3)n(-c3cccc(OC)c3)c(=O)c2c1C | -15.3% | ? | 56.2µM* | -14.9% | 26.0%
CCN1CCN(c2cc(C)c3cc(NC(=O)c4cccs4)ccc3n2)CC1 | 13.3%[12.7 µM] | -20.2% | -4.4% | -34.2% | -17.9%
C=Cn1cc[n+](CC(=O)c2ccc(OC)cc2)c1 | -1.0% | -0.9% | 18.5% | -14.4% | 7.3%
Cc1sc(NC(=O)CSc2nnnn2C)c(C#N)c1C | / | -20.0% | 19.4% | -9.5% | 53.2%
O=C(NNc1ccc(Cl)cc1)c1cccs1 | 10µM* | -18.6% | -1.1% | -30.3% | 19.3%
SMILES | G9a block | BAZ2B block | Sfp inh | JMJD2A Tudor inh | HP1b binding inh
CCC[C@@H]1C[C@@H](C(=O)N[C@@H]([C@H]2O[C@H](SC)[C@H](O)[C@@H](O)[C@H]2O)[C@@H](C)O)N(C)C1 | -23.6%[59 µM] | / | -3.5% | / | /
COc1ccc(CCN(C)C(=O)CN2C(=O)c3ccccc3S2(=O)=O)cc1OC | ? | -1.5% | -1.3% | 79.4µM* | ?
Cc1cc(O)c(NC(=O)c2ccc(Br)o2)cc1C | 26.1%[12.7 µM] | 50.1µM* | -7.3% | -26.1% | 2.3%
O=C1CCc2cc(S(=O)(=O)Nc3cccc(Br)c3)ccc2N1 | / | / | / | -15.6% | /
COc1ccc(/C=C(\NC(=O)c2ccccc2)C(=O)NCCN2CCOCC2)cc1 | -0.5% | 11.3% | -6.3% | -6.4% | 23.7%
CCOC(=O)c1c(NC(=O)C2CCCO2)sc(C(N)=O)c1C (configuration not stated) | ? | -33.0% | -0.5% | -14.4% | 20.8%
CC(C)n1nccc1NC(=O)COC(=O)c1ccc(NC(N)=O)cc1 | / | / | / | -13.8% | -3.3%[57 µM]
CCCCC(O)(c1ccc(F)cc1)C(CN1CCOCC1)c1ccc(Cl)cc1 (configuration not stated) | -18.7% | -9.8% | -4.2% | -21.4% | 30.3%
CCOC(=O)/C(C#N)=C/c1c(Oc2cccc(C)c2)nc2c(C)cccn2c1=O | 26.1%[59 µM] | -1.0% | 89.1µM* | -6.7% | 30.2%
O=C(O)c1ccc(NC(=O)c2cccc(C(=O)Nc3ccc(C(=O)O)cc3)n2)cc1 | 22.4µM* | -33.6% | -6.2% | ? | 57.7%
Cc1ccc(N2CCN(S(=O)(=O)c3ccc(-n4cnnn4)cc3)CC2)c(C)c1 | -7.7% | -11.0% | 5.2% | -11.7% | 22.8%
CN(C)CCCN(C(=O)c1ccc2ccccc2c1)c1nc2cc3c(cc2s1)OCO3 | ? | ? | -4.9% | ? | 4.2%
COc1cc(NC(=O)CCN2CCN(Cc3ccccc3)CC2)cc(OC)c1 | -2.5%[59 µM] | -31.3% | -9.6% | -5.4% | 12.6%
O=C(Cc1ccc(F)cc1)Nc1ccc(S(=O)(=O)N2CCCC2)cc1 | 50.1µM* | 6.6% | / | -4.1% | 16.6%
Cc1ccc(-c2csc3nnc(SCC(=O)N4CCN(Cc5ccccc5)CC4)n23)cc1 | 25.1µM* | -38.5% | -7.7% | -30.6% | 1.4%
NC(=O)C1CCN(c2nc(-c3cccnc3)cs2)CC1 | -3.9%[12.7 µM] | -2.9% | / | 79.4µM* | 38.5%
COc1cc([N+](=O)[O-])ccc1NC(=O)NNC(=O)c1sccc1C | 70.8µM* | -19.5% | 16.4% | -10.6% | 36.7%
Cc1ccc2c(c1)c(C)c(C)n2CC(O)Cn1nc(C)cc1C (configuration not stated) | 44.7µM* | -51.4% | 16.6% | ? | -24.3%
C=CCn1c(SCC(C)=O)nc2scc(-c3ccco3)c2c1=O | 7.94µM* | 44.7µM* | 7.08µM* | 50.1µM* | ?
Cc1nn(-c2ccccc2)c(OC(=O)C(C)(C)C)c1Sc1ccccc1 | 3.98µM* | -0.4% | / | ? | 81.2%
CCc1nn(CC(=O)NCc2ccccc2)c(=O)c2cccn12 | ? | ? | / | ? | 8.7%
